Data taken from PubChem BioAssay (NCI).
Compounds without any hit were thinned out: in the full panel of roughly 83,000, 20% have a hit.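 Activity criterion: percent growth below 10, measured after cells in 96-well plates were exposed to a single compound concentration for 48 hours.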 Unmarked numbers belong to inactive results. Activity calls are given as the source filed them.

Experiments:
Assay in all cases: NCI-60 one-dose screen, 48 h (100 = growth as untreated, 0 = no growth, -100 = all killed)
Conditions in all cases: 10 µM unless noted
HCT-15 colon = test system: HCT-15 colon
HT29 colon = test system: HT29 colon
SNB-75 CNS = test system: SNB-75 CNS
SNB-19 CNS = test system: SNB-19 CNS
U251 CNS = test system: U251 CNS
PC-3 prostate = test system: PC-3 prostate
SK-MEL-5 melanoma = test system: SK-MEL-5 melanoma
UACC-62 melanoma = test system: UACC-62 melanoma
LOX IMVI melanoma = test system: LOX IMVI melanoma
SK-MEL-28 melanoma = test system: SK-MEL-28 melanoma

COC(=O)c1ccc(NC(=O)CSc2nc(-c3ccc(F)cc3)nc3ccccc23)cc1
growth (HCT-15 colon): 89.3% | growth (HT29 colon): 91.3% | growth (SNB-75 CNS): 79.4% | growth (SNB-19 CNS): 80.2% | growth (U251 CNS): 63.1% | growth (PC-3 prostate): 75.6% | growth (SK-MEL-5 melanoma): 74.3% | growth (UACC-62 melanoma): 93.4% | growth (LOX IMVI melanoma): 64.8% | growth (SK-MEL-28 melanoma): 94.7%

COc1cc(C)ccc1Oc1nc(Nc2ccc(N3CCOCC3)cc2)ncc1N=Cc1cc(C(F)(F)F)cc(C(F)(F)F)c1
growth (HCT-15 colon): 92% | growth (HT29 colon): 64.5% | growth (SNB-75 CNS): 40.1% | growth (SNB-19 CNS): 94.4% | growth (U251 CNS): 71.5% | growth (PC-3 prostate): 77.4% | growth (SK-MEL-5 melanoma): 91% | growth (UACC-62 melanoma): 81% | growth (LOX IMVI melanoma): 61.3% | growth (SK-MEL-28 melanoma): 96.7%

COc1cc(N=Nc2cc(S(=O)(=O)O)cc3cc(S(=O)(=O)O)cc(O)c23)c(C)cc1N=Nc1c(S(=O)(=O)O)cc2cc(Nc3ccccc3)ccc2c1O
growth (HCT-15 colon): 110% | growth (HT29 colon): 105% | growth (SNB-75 CNS): 91.1% | growth (SNB-19 CNS): 104% | growth (U251 CNS): 109% | growth (PC-3 prostate): 90% | growth (SK-MEL-5 melanoma): 105% | growth (UACC-62 melanoma): 98.5% | growth (LOX IMVI melanoma): 99.4% | growth (SK-MEL-28 melanoma): 109%

Cc1ccn2c3c(c(C(=O)O)c2c1)C(=O)c1ccccc1C3=O
growth (HCT-15 colon): 58.8% | growth (HT29 colon): 39.5% | growth (SNB-75 CNS): 87.8% | growth (SNB-19 CNS): 50.4% | growth (U251 CNS): 74.9% | growth (PC-3 prostate): 84.8% | growth (SK-MEL-5 melanoma): -98.9% (active) | growth (UACC-62 melanoma): 0.126% (active) | growth (LOX IMVI melanoma): 48.9% | growth (SK-MEL-28 melanoma): 46%

CSc1nc(-c2ccco2)c2c(N)[nH]nc2n1
growth (HCT-15 colon): 102% | growth (HT29 colon): 93.6% | growth (SNB-75 CNS): 103% | growth (SNB-19 CNS): 110% | growth (U251 CNS): 103% | growth (PC-3 prostate): 101% | growth (SK-MEL-5 melanoma): 100% | growth (UACC-62 melanoma): 92.2% | growth (LOX IMVI melanoma): 92.3% | growth (SK-MEL-28 melanoma): 112%

COc1cccc(C(=O)OCCn2nc3c4c(cccc42)C(=O)c2ccccc2-3)c1O
growth (HCT-15 colon): 28% | growth (HT29 colon): 79.3% | growth (SNB-75 CNS): 22.8% | growth (SNB-19 CNS): 38.3% | growth (U251 CNS): 33.9% | growth (PC-3 prostate): 20.5% | growth (SK-MEL-5 melanoma): 36.4% | growth (UACC-62 melanoma): 31.3% | growth (LOX IMVI melanoma): 37.6% | growth (SK-MEL-28 melanoma): 72.5%

COc1ccc([C@H]2[C@@H](F)C(=O)N2c2cc(OC)c(OC)c(OC)c2)cc1F
growth (HCT-15 colon): 13.6% | growth (HT29 colon): 3.73% (active) | growth (SNB-75 CNS): 50.9% | growth (SNB-19 CNS): 34.1% | growth (U251 CNS): 11.9% | growth (PC-3 prostate): 23.1% | growth (SK-MEL-5 melanoma): -31.5% (active) | growth (UACC-62 melanoma): 53.4% | growth (LOX IMVI melanoma): 24% | growth (SK-MEL-28 melanoma): 57.7%

C=C(C)[C@@H]1CC[C@]2(C(=O)N3CCN(C)CC3)CC[C@]3(C)[C@H](CC[C@@H]4[C@@]5(C)C/C(=C/c6ccco6)C(=O)C(C)(C)[C@@H]5CC[C@]43C)[C@@H]12
growth (HCT-15 colon): 46.6% | growth (HT29 colon): 25.8% | growth (SNB-75 CNS): 68% | growth (SNB-19 CNS): 80.1% | growth (U251 CNS): 60.9% | growth (PC-3 prostate): 37.2% | growth (SK-MEL-5 melanoma): 68.9% | growth (UACC-62 melanoma): 76.1% | growth (LOX IMVI melanoma): 30.1% | growth (SK-MEL-28 melanoma): 55.7%

CC(=O)[C@@H]1CC[C@]2(C(=O)O)CC[C@]3(C)[C@H](CC[C@@H]4[C@@]5(C)Cc6c([nH]c7ccccc67)C(C)(C)[C@@H]5CC[C@]43C)[C@@H]12
growth (HCT-15 colon): 44.3% | growth (HT29 colon): 68.6% | growth (SNB-75 CNS): 94.7% | growth (SNB-19 CNS): 70.2% | growth (U251 CNS): 45% | growth (PC-3 prostate): 40.7% | growth (SK-MEL-5 melanoma): 71.8% | growth (UACC-62 melanoma): 67.9% | growth (LOX IMVI melanoma): 50.1% | growth (SK-MEL-28 melanoma): 78.5%

OCCNc1nc(NCCO)nc(Nc2ccc(C3=NN(c4cc(Cl)cc(Cl)c4)C(c4ccc(C(F)(F)F)cc4)C3)cc2)n1 (stereo not given)
growth (HCT-15 colon): 17.5% | growth (HT29 colon): 10.5% | growth (SNB-75 CNS): -1.68% (active) | growth (SNB-19 CNS): 44.4% | growth (U251 CNS): 19.3% | growth (PC-3 prostate): 19.2% | growth (SK-MEL-5 melanoma): 52.7% | growth (UACC-62 melanoma): 47.1% | growth (LOX IMVI melanoma): -48.5% (active) | growth (SK-MEL-28 melanoma): 44.8%

COc1ccc2nc(-c3ccc(OC)c(OC)c3)cc(-c3nnc(SCC(=O)Nc4ccc(/C(C)=N\O)cc4)n3-c3ccccc3)c2c1
growth (HCT-15 colon): 76.2% | growth (HT29 colon): 89.2% | growth (SNB-75 CNS): 77.3% | growth (SNB-19 CNS): 84.3% | growth (U251 CNS): 78.3% | growth (PC-3 prostate): 60.7% | growth (SK-MEL-5 melanoma): 71.7% | growth (UACC-62 melanoma): 71.1% | growth (LOX IMVI melanoma): -28.1% (active) | growth (SK-MEL-28 melanoma): 111%

COC(=O)/C=C1\SC(=Nc2ccc(F)cc2)N(CCc2c[nH]c3ccccc23)C1=O
growth (HCT-15 colon): 98.3% | growth (HT29 colon): 66.3% | growth (SNB-75 CNS): 108% | growth (SNB-19 CNS): 103% | growth (U251 CNS): 98.2% | growth (PC-3 prostate): 87.9% | growth (SK-MEL-5 melanoma): 99.5% | growth (UACC-62 melanoma): 82.6% | growth (LOX IMVI melanoma): 90% | growth (SK-MEL-28 melanoma): 112%

C1=CC2=CC=C3C=CC=C4C(c5nc6c7ccccc7c7ccccc7c6[nH]5)=CC(=C1)C2C34 (stereo not given)
growth (HCT-15 colon): 90.8% | growth (HT29 colon): 102% | growth (SNB-75 CNS): 102% | growth (SNB-19 CNS): 103% | growth (U251 CNS): 104% | growth (PC-3 prostate): 78.8% | growth (SK-MEL-5 melanoma): 101% | growth (UACC-62 melanoma): 61.6% | growth (LOX IMVI melanoma): 86.3% | growth (SK-MEL-28 melanoma): 107%

COc1cc([C@H](C)c2ccc3ccccc3c2)cc(OC)c1OC
growth (HCT-15 colon): 21.7% | growth (HT29 colon): 8.72% (active) | growth (SNB-75 CNS): 0.258% (active) | growth (SNB-19 CNS): 32.7% | growth (U251 CNS): 19.6% | growth (PC-3 prostate): 30.5% | growth (SK-MEL-5 melanoma): 18.1% | growth (UACC-62 melanoma): 32.5% | growth (LOX IMVI melanoma): 48.6% | growth (SK-MEL-28 melanoma): 61.8%

C[C@H](Oc1cc(-c2cnn(C3CCNCC3)c2)cnc1N)c1c(Cl)ccc(F)c1Cl
growth (HCT-15 colon): 43.2% | growth (HT29 colon): 12.4% | growth (SNB-75 CNS): 76.3% | growth (SNB-19 CNS): 65.6% | growth (U251 CNS): 37.6% | growth (PC-3 prostate): 45.9% | growth (SK-MEL-5 melanoma): 59% | growth (UACC-62 melanoma): 60.2% | growth (LOX IMVI melanoma): 8.87% (active) | growth (SK-MEL-28 melanoma): -46.5% (active)

C=C1C(=O)O[C@H]2[C@H]1CC/C(COC(=O)c1cc3ccccc3o1)=C\CC[C@@]1(C)O[C@@H]21
growth (HCT-15 colon): -68.6% (active) | growth (HT29 colon): -49.6% (active) | growth (SNB-75 CNS): 76.5% | growth (SNB-19 CNS): 16.7% | growth (U251 CNS): 15.4% | growth (PC-3 prostate): -8.8% (active) | growth (SK-MEL-5 melanoma): 7.03% (active) | growth (UACC-62 melanoma): -37.7% (active) | growth (LOX IMVI melanoma): -89.3% (active) | growth (SK-MEL-28 melanoma): -48% (active)

CCCn1c(N)c(C(N)=O)sc1=S
growth (HCT-15 colon): 90.6% | growth (HT29 colon): 106% | growth (SNB-75 CNS): 82.9% | growth (SNB-19 CNS): 97.2% | growth (U251 CNS): 97.4% | growth (PC-3 prostate): 96% | growth (SK-MEL-5 melanoma): 111% | growth (UACC-62 melanoma): 97.9% | growth (LOX IMVI melanoma): 93.7% | growth (SK-MEL-28 melanoma): 105%

CCCCn1c(=O)c(/C=C/C(=O)/C=C/c2ccc(O)c(OC)c2)cc2ccc(Cl)cc21
growth (HCT-15 colon): 9.41% (active) | growth (HT29 colon): -41.7% (active) | growth (SNB-75 CNS): 54.8% | growth (SNB-19 CNS): 38.3% | growth (U251 CNS): 3.33% (active) | growth (PC-3 prostate): 27.2% | growth (SK-MEL-5 melanoma): 3.38% (active) | growth (UACC-62 melanoma): 2.4% (active) | growth (LOX IMVI melanoma): -51.3% (active) | growth (SK-MEL-28 melanoma): 38.8%

C=C1C(=O)O[C@H]2[C@H]1CC/C(COC(=O)CCCCCCC(=O)OC/C1=C/CC[C@@]3(C)O[C@H]3[C@H]3OC(=O)C(=C)[C@@H]3CC1)=C\CC[C@@]1(C)O[C@@H]21
growth (HCT-15 colon): 0.887% (active) | growth (HT29 colon): 3.75% (active) | growth (SNB-75 CNS): 63.1% | growth (SNB-19 CNS): 65.9% | growth (U251 CNS): 44.1% | growth (PC-3 prostate): 36.1% | growth (SK-MEL-5 melanoma): 36.5% | growth (UACC-62 melanoma): 42.3% | growth (LOX IMVI melanoma): -10.8% (active) | growth (SK-MEL-28 melanoma): 48.8%

CN(C)CCCn1c2c(c3cc(-c4cccc(S(N)(=O)=O)c4)ccc3c1=O)C(=O)c1ccccc1-2
growth (HCT-15 colon): 61.7% | growth (HT29 colon): -6.96% (active) | growth (SNB-75 CNS): 59.1% | growth (SNB-19 CNS): 64.8% | growth (U251 CNS): 47.5% | growth (PC-3 prostate): 67.3% | growth (SK-MEL-5 melanoma): 85.3% | growth (UACC-62 melanoma): 77.3% | growth (LOX IMVI melanoma): 56.3% | growth (SK-MEL-28 melanoma): 113%
